# Rows were chosen to be rich in hits. Some 3.9% of all compounds tested hit in one or more screens of this group.
# ERK AVP inh – qHTS Assay for Inhibitors of the ERK Signaling Pathway using a Homogeneous Screening Assay; 0.99% of 72,000 active; Potency, µM (series often up to 57.5 µM), inactives show at the top dose activity, negative = inhibition, most hits filed as inhibitors; HEK293-V1b, vasopressin-stimulated pERK AlphaScreen; also: % is scaled to controls: 0 for no effect and ±100 for the full control effect; nearly all actives have a fitted effect of over 55% in size
#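 qHTS, compounds titrated on V1b-expressing HEK293 cells. Preincubation 30 min at 37C, vasopressin 25 nM for 5 min, lysis 10 min, bead incubation 5 hr at room temperature.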
# Luciferase inh – qHTS Assay for Inhibitors of Firefly Luciferase; purified firefly luciferase, luminescence, 8 min; Potency, µM (doses to about 57.1 µM), inactives show at the top dose activity change, negative = inhibition, hits mostly inhibitors; 2.2% of 72,000 active; also: % is scaled to controls: 0 for no effect and ±100 for the full control effect; nearly all actives have a fitted effect of over 40% in size
# Target sequence (P08659 whole entry, looked up): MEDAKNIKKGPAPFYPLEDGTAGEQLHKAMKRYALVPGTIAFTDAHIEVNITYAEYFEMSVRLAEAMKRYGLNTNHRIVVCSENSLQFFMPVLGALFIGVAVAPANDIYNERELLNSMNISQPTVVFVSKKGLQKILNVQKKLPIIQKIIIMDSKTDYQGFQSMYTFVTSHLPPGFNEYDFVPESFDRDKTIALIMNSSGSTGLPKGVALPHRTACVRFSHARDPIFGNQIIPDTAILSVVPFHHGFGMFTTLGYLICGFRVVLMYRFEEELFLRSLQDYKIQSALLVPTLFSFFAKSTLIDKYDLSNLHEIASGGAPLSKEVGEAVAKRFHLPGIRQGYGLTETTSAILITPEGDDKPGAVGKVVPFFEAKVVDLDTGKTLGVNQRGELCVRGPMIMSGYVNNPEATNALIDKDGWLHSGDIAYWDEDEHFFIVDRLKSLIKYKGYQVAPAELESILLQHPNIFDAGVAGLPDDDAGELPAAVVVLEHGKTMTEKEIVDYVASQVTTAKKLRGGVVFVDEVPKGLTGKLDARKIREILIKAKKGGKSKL
#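 qHTS concentration-response profiling: light output of P. pyralis luciferase with luciferin and 10 uM ATP, imidazole buffer pH 7.2. Read by luminescence after 8-min room-temperature incubation.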
# GBA mod – Glucocerebrosidase | Lysosomal acid glucosylceramidase (Homo sapiens), P04062 | AID 360, 2006 | Potency, µM | purified enzyme, resorufin glucoside fluorescence (screen aimed at inhibitors), 20 min | 1.1% of 48,000 active; in the data active = potency below about 15 µM; inconclusive = mostly about 16 µM to 33 µM;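 also: the screen sought inhibitors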
#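 Normal human glucocerebrosidase (0.2 nM final) was assayed with resorufin β-D-glucopyranoside (30 uM final) in 50mM citric acid/KH2PO4, 10mM sodium taurocholate, 0.01% tween-20, pH 5.9. Compounds were titrated; fluorescence (Ex 548, Em 600) read after 20 min at RT.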
# PK Bst – Pyruvate Kinase. purified pyruvate kinase, luminescence ATP production; ribose 5-phosphate activator present at AC10. Potency, µM. 1.2% of 51,000 active; in the data active = potency below about 11 µM; inconclusive = mostly about 12 µM to 25 µM;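 the screen sought inhibitors and activators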;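 also: scaled between full activation by ribose 5 phosphate and full inhibition by luteolin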
# * = called active by the depositor; i = inactive; ? = inconclusive; / = no result given; [ ] = remark or other dose. Unless noted, calls follow the shape of the dose curve; as a rule, active = well fitted curve in the direction sought with a large enough effect; inconclusive = small, poorly fitted or top-dose-only effect, or another doubt; inactive = no such curve, though single readings can be large; an effect the other way counts as inactive or inconclusive. Potency is read from the fitted curve at half-maximal effect.
SMILES,ERK AVP inh,Luciferase inh,GBA mod,PK Bst
CCCC(=O)N(C)c1nnc(-c2ccc(OC)cc2)s1,-13.2%,15.8µM*,>76.9,i
Cc1cc(N)n2ncc(-c3ccccc3)c2n1,25.1µM*,25.1µM*,/,4.76*
CNc1oc(-c2ccc(Cl)cc2)nc1C#N,/,-1.9%[25.5 µM],/,3.08*
CCn1c(-c2ccc(N(C)C)cc2)nc2ccccc21,-28.5%,1.0%,>76.9,>57
CCCC12CN3CC(C)(CN(C1)C3c1ccc(OC(C)C)cc1)C2=O (centres undefined),15.4%,1.9%,1.97*,>57
CCOC(=O)c1ccc(NC(=O)c2cc3ccccc3o2)cc1,31.6µM*,?,/,/
CCC[C@@H]1C[C@@]1(CCC)C(NC(=O)c1cccs1)c1ccc(Cl)cc1 (some centres undefined),9.1%,/,/,/
Cc1cc(C(=O)COc2cccc(-n3cnnn3)c2)c(C)n1-c1ccccc1,10.8%,12.6µM*,>76.9,/
CCCCC,11.5%,/,/,/
CC(C)C(=O)Nc1ccc(NC(=O)c2cc3ccccc3o2)cc1,-9.5%,-23.0%,9.78*,>57
Cc1ccc(-c2nc(C#N)c(N3CCCCC3)o2)cc1,/,-2.7%,/,/
CCNC(=O)[C@H](C)/C=C/C(NC(=O)OCc1ccccc1)c1ccc(C(=O)OC)cc1 (some centres undefined),6.1%,/,/,/
N#Cc1nc(-c2ccc(F)cc2)oc1N1CCCC1,/,0.5%[25.5 µM],/,9.48*
CCOC(=O)c1ccc(NC(=O)N2CCN(CCc3ccccc3)CC2)cc1,-18.9%,25.1µM*,>76.9,/
O=C(Nc1cccc(NC(=O)c2cccs2)c1)c1ccco1,-9.6%,-7.4%,>76.9,>57
CC1(C)Cc2c(sc(NC(=O)c3ccc(Br)o3)c2C#N)CO1,/,10µM*,/,/
COc1cccc(N2CCN(Cc3nc(N)nc(Nc4ccccc4OC)n3)CC2)c1,-19.8%,2.4%,3.91*,>57
COc1ccc2nc3c(cc2c1)c(NC(=O)c1cccs1)nn3CC(C)C,72.6%,12.6µM*,?,i
CCSC1=C(C#N)C(c2cccs2)C(C(=O)OC)=C(C)N1 (centres undefined),/,0.4%[25.5 µM],/,>25.6
O=C(CC(Nc1ccc(F)cc1)C(=O)O)c1ccccc1 (centres undefined),-6.4%,7.94µM*,>76.9,?
CCOC(=O)C1CCCN(c2ncnc3c2oc2ccccc23)C1 (centres undefined),25.1µM*,-0.4%,?,/
O=C(Nc1ccccc1)c1ccccc1O,-24.8%,20µM*,/,/
Cc1ccc(-c2c3c(=O)n(C)c(=O)n(C)c3c3c(C)cc(C)nn23)cc1,6.7%,1.9%,>76.9,>57
COc1cccc(-c2cncnc2NCc2ccccc2)c1,20µM*,1.3%[2.29 µM],/,/
C=C(CO)[C@H]1Cc2c(ccc3c(=O)c4c(oc23)COc2cc(OC)c(OC)cc2-4)O1,/,-5.0%[11.4 µM],/,/
SMILES,ERK AVP inh,Luciferase inh,GBA mod,PK Bst
CCOc1ccc(-c2nc(C#N)c(N3CCN(C)CC3)o2)cc1,?,1.0%,?,?
CCOC(=O)c1cnn(-c2cc(C)c3ccccc3n2)c1N,43.1%,-0.1%,12.2*,/
N#Cc1nc(-c2ccc(OCc3ccc(Cl)cc3)cc2)oc1N1CCC(C(N)=O)CC1,-2.5%,-0.3%,>76.9,0.0775*
O=C(OCc1c(Cl)cccc1Cl)c1ccccn1,8.6%,-0.1%,>76.9,3.81*
Oc1c(-c2cc(-c3ccco3)[nH]n2)ccc2ccccc12,-15.1%,7.94µM*,>76.9,8.33*
C=CCn1c(-c2ccc(OC)cc2)nc2ccccc21,?,25.1µM*,/,/
O=C(CSc1nc2ccccc2[nH]1)N1CCN(c2ccc(F)cc2)CC1,25.1µM*,-0.1%,>76.9,>57
S=C(Nc1ccccn1)c1ccccn1,-17.6%,20µM*,/,/
Cc1ccc2nc(Nc3ccc4[nH]c(=O)[nH]c4c3)c(-n3nc(C)cc3C)nc2c1,-8.9%,3.98µM*,>76.9,7.48*
O=C(c1ccc2nc(N3CCOCC3)sc2c1)N1CCCC1,17.8%,-0.4%,/,/
CC(=O)N(OCc1ccccc1)[C@@H]1c2cc(C#N)ccc2OC(C)(C)[C@H]1O,18.4%,/,/,/
O=C(CCCN=C1NS(=O)(=O)c2ccccc21)OCC(=O)N1CCc2ccccc21,0.2%,31.6µM*,>76.9,>57
Cc1noc(C)c1C(=O)N1CCC[C@@]2(CCN(c3cccc(-c4ccccc4)c3)C2)C1,?,0.0%[11.4 µM],/,/
CCc1ccc(NC(=O)c2cc(C)on2)cc1,8.5%,7.94µM*,?,i
O=c1c2ccccc2sn1-c1cc(S(=O)(=O)N2CCOCC2)ccc1N1CCOCC1,?,12.6µM*,?,>57
CC(C)n1c(-c2ccc(N(C)C)cc2)nc2ccccc21,-23.4%,12.6µM*,>76.9,/
CCCC(=O)Nc1ccc2oc(-c3ccc(OC)c(Br)c3)nc2c1,-11.8%,-17.3%,>76.9,/
CCNc1ncc2nc(-c3ccc(F)cc3)c(=O)n(C)c2n1,-11.3%,-10.2%[11.4 µM],/,/
O=C(O)C1CCN(c2nc(-c3ccccc3)nc3c2oc2ccccc23)CC1,-16.6%,0.5%,i,7.37*
CCCCC(=O)Nc1cc2nn(-c3ccc(OC)cc3)nc2cc1C,22.4%[11.5 µM],-7.5%,>76.9,>57
COc1cccc(-c2cc(NCc3cccc(C)c3)ncn2)c1,?,-1.6%[2.29 µM],/,/
CC(=O)O[C@H]1C2=C(C(=O)[C@H]3O[C@@H]31)[C@@H]1[C@@H]3[C@@H](C)OC=C4[C@H](O)[C@H]5O[C@@H]5C(=O)[C@]43C2O[C@H]1C,9.7%[11.5 µM],1.3%[11.4 µM],/,/
COC(=O)[C@@]1(Cc2ccccc2)[C@H]2c3cc(C(=O)N4CCCC4)n(Cc4ccccc4)c3C[C@H]2CN1C(=O)c1ccccc1,-2.2%,/,/,/
COCCCn1c(SCC(=O)OC2CCCCC2)nnc1-c1ccco1,-5.9%,25.1µM*,>76.9,/
CCCCCCCCCCCCCCCCOC[C@@H](COCC(F)(F)F)OP(=O)(O)OCO,/,2.5%,/,/
SMILES,ERK AVP inh,Luciferase inh,GBA mod,PK Bst
CCOc1ccc(-c2cc(CCCC(=O)NCc3cccnc3)no2)cc1,12.6µM*,12.6µM*,/,/
O=C(CCc1nc2ccccc2[nH]1)N1CCN(C(=O)c2ccco2)CC1,-2.4%,2.7%,/,/
CCOC(=O)c1ccc(NC(=O)N2CCN(c3ccccn3)CC2)cc1,?,-1.9%,>76.9,>57
N#CCCN1CCN(C(=S)c2ccc(-c3cccc(Cl)c3)o2)CC1,?,-16.8%,/,/
CCN(C(=O)Cc1cccs1)c1nnc(-c2cc(OC)c(OC)c(OC)c2)s1,8.1%,-1.8%,>76.9,>57
CCSc1nnc(NC(=O)c2ccc(Br)s2)s1,-12.5%,2.1%,1.03*,>57
O=C(NCc1nc2ccccc2[nH]1)c1ccco1,-24.5%,0.1%,>76.9,>57
